The source of these data is PubChem BioAssay (Tox21).

Experiment [1] in a line: qHTS RealTime-Glo MT Cell Viability Assay in HEK293 cells - 40 hour (AID 1224874). Further: nearly all actives have a fitted effect of over 50% in size. Particulars: RealTime-Glo luminescence; max response: stronger effect = lower value. Summed up:
(§1)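 HEK293 + NanoLuc + prosubstrate, 600 cells/well; 5 h, 37 C/5% CO2; compound 23 nL in DMSO by pintool; 37 C; luminescence read at 0, 8, 16, 24, 32 and 40 h time points.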
Background: qHTS replaces the single test concentration by a dilution series.

Experiment [2] is described as follows: A CellTox Green Cytotoxicity Assay to monitor cytotoxicity in HepG2 cells - 16 hour (AID 1224876). Further: nearly all actives have a fitted effect of over 45% in size. Summed up: (§2)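 Measurements at 0, 8, 16, 24, 32 and 40 h of treatment captured CellTox Green fluorescence in HepG2 cells that had been co-plated with reagent and preincubated 5 h at 37 C/5% CO2.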
Experiment [3] can be described thus: qHTS RealTime-Glo MT Cell Viability Assay in HepG2 cells - 32 hour (AID 1224877). Further: nearly all actives have a fitted effect of over 55% in size. An outline of the steps:
(§3)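 Compound treatment began 5 h after plating HepG2 cells (600/well) with NanoLuc luciferase and prosubstrate. Plates stayed at 37 C for 40 h; luminescence was captured at six time points, 0 h through 40 h.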

A short description of experiment [4]: A CellTox Green Cytotoxicity Assay to monitor cytotoxicity in HepG2 cells - 24 hour (AID 1224878). Further: nearly all actives have a fitted effect of over 45% in size. Summed up:
as §2

Experiment [5] is described as follows: A CellTox Green Cytotoxicity Assay to monitor cytotoxicity in HepG2 cells - 40 hour (AID 1224879). Further: nearly all actives have a fitted effect of over 40% in size. Further: potency means the concentration at half of the fitted maximal effect. Summed up:
as §2

Experiment [6] in a line: qHTS RealTime-Glo MT Cell Viability Assay in HEK293 cells - 0 hour (AID 1224880). Further: top concentration of the series differs between compounds; nearly all actives have a fitted effect of over 45% in size. Summed up: as §1
The nature of experiment [7]: A CellTox Green Cytotoxicity Assay to monitor cytotoxicity in HEK293 cells - 32 hour (AID 1224881). Further: nearly all actives have a fitted effect of over 40% in size. Further: potency means the concentration at half of the fitted maximal effect. An outline of the steps:
(§4)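 Tox21 screen in HEK293: membrane-impermeant cyanine dye fluoresces on binding dead-cell DNA; compound pinned 5 h post-seeding, plates held at 37 C, signal read repeatedly through 40 h.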

A short description of experiment [8]: A CellTox Green Cytotoxicity Assay to monitor cytotoxicity in HepG2 cells - 0 hour (AID 1224882). Further: nearly all actives have a fitted effect of over 35% in size. Summed up:
as §2

Experiment [9] in a line: A CellTox Green Cytotoxicity Assay to monitor cytotoxicity in HepG2 cells - 32 hour (AID 1224883). Further: nearly all actives have a fitted effect of over 50% in size. Further: potency means the concentration at half of the fitted maximal effect. An outline of the steps:
as §2

Experiment [10] in a line: A CellTox Green Cytotoxicity Assay to monitor cytotoxicity in HEK293 cells - 8 hour (AID 1224884). Further: nearly all actives have a fitted effect of over 35% in size. Further: potency means the concentration at half of the fitted maximal effect. Summed up: as §4
The nature of experiment [11]: qHTS RealTime-Glo MT Cell Viability Assay in HepG2 cells - 16 hour (AID 1224885). Further: nearly all actives have a fitted effect of over 50% in size. An outline of the steps: as §3
Experiment [12] can be described thus: qHTS RealTime-Glo MT Cell Viability Assay in HEK293 cells - 24 hour (AID 1224886). Further: top concentration of the series differs between compounds; nearly all actives have a fitted effect of over 50% in size. An outline of the steps: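 Quantitative high-throughput screen of the Tox21 10K library in HEK293: cells and RealTime-Glo reagents plated together, compound added at 5 h, luminescence monitored through 40 h at 37 C.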
Experiment [13] in a line: qHTS RealTime-Glo MT Cell Viability Assay in HEK293 cells - 8 hour (AID 1224887). An outline of the steps:
as §1

The nature of experiment [14]: qHTS RealTime-Glo MT Cell Viability Assay in HepG2 cells - 0 hour (AID 1224889). Further: nearly all actives have a fitted effect of over 50% in size. An outline of the steps:
as §3

The nature of experiment [15]: A CellTox Green Cytotoxicity Assay to monitor cytotoxicity in HepG2 cells - 8 hour (AID 1224890). Further: nearly all actives have a fitted effect of over 45% in size. Further: potency means the concentration at half of the fitted maximal effect. An outline of the steps: as §2
Experiment [16] can be described thus: qHTS assay to identify small molecule antagonists of the estrogen receptor alpha (ER-alpha) signaling pathway using the BG1 cell line in the presence of 0.1 nM 17-beta-estradiol - cell viability counter screen (AID 1259241). Further: nearly all actives have a fitted effect of over 40% in size. Summed up: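 In this screen, hormone-deprived VM7Luc4E2 cells were seeded at 4,000 per well, dosed with compound and 0.1 nM estradiol final, and incubated 22 hr at 37C and 5% CO2; fluorogenic live-cell protease signal reported viability.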

Experiment [17] in a line: qHTS assay to identify small molecule antagonists of the androgen receptor (AR) signaling pathway using the MDA cell line in the presence of 0.5 nM R1881 - cell viability counter screen (AID 1259242). Further: nearly all actives have a fitted effect of over 45% in size. An outline of the steps: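 Concentration-response screen of compounds for toxicity in MDA-kb2 reporter cells: 16 hr at 37C with 0.5 nM R1881, endpoint live-cell protease fluorescence measured in the reporter wells.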

The target in experiment [18] is Androgen receptor (Homo sapiens) (UniProt P10275). As to the kind of experiment: qHTS assay to identify small molecule antagonists of the androgen receptor (AR) signaling pathway using the MDA cell line in the presence of 0.5 nM R1881 (AID 1259243). Further: nearly all actives have a fitted effect of over 50% in size. An outline of the steps:
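With R1881 held at 0.5 nM (final), compound effects on MMTV-luciferase expression in MDA-kb2 cells were scored by luminescence after a 16 hr, 37C incubation.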

A short description of experiment [19]: A CellTox Green Cytotoxicity Assay to monitor cytotoxicity in HEK293 cells - 24 hour (AID 1224875). Summed up: as §4
Experiment [20] is described as follows: A CellTox Green Cytotoxicity Assay to monitor cytotoxicity in HEK293 cells - 16 hour (AID 1224888). Further: nearly all actives have a fitted effect of over 35% in size. Summed up:
as §4

Values joined by “and” are separate entries in the source; they are usually repeats but may differ in a detail not shown here. Equal values may be shown once. Inconclusive results are not listed. A structure can be active in one record and inactive in another. Active and inactive are the calls of the source. The call rests on the fitted dose curve; in most records, active means well fitted curve in the direction sought with a large enough effect in the repeat runs; inconclusive means weak or mixed curves; inactive means no such curve, though single readings can be large; an effect the other way counts as inactive or inconclusive.
On the % scale 0 is the no-effect control and ±100 the full control effect.

Sequence of Androgen receptor (Homo sapiens) (P10275 whole entry, looked up): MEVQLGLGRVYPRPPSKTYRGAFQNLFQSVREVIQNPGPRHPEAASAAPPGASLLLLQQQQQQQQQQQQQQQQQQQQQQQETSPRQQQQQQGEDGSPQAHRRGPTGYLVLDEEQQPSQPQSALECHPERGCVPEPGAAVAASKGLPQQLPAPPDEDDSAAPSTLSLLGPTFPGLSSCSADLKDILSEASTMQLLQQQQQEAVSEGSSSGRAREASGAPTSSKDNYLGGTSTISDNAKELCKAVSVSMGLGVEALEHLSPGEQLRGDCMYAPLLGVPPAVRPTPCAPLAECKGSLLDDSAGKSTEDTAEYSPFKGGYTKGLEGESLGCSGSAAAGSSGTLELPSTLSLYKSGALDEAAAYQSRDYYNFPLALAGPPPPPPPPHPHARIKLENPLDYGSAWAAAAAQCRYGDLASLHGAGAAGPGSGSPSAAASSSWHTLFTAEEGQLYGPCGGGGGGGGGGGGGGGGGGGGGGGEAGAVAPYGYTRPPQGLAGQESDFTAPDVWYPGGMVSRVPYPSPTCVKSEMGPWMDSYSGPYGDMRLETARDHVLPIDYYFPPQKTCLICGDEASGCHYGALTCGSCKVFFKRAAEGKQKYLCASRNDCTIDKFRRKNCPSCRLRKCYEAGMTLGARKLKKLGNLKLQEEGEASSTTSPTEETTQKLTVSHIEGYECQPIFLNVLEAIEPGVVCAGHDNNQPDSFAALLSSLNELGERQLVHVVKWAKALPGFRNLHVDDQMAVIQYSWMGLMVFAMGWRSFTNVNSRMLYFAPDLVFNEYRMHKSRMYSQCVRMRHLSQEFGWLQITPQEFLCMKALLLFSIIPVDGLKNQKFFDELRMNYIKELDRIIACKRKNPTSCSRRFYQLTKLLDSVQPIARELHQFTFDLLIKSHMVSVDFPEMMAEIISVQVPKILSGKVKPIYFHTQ

As for `c1cc2c3c(cccc3c1)CC2`, the max response in experiment [1] was 0.321% (inactive) and -19.1% (inactive). The Potency entry in experiment [2], in [4], in experiment [5], in experiment [8], in experiment [9] and in experiment [12] was “inactive” each time. Also, the Potency entry in experiment [15], in [16] and in experiment [18] was “inactive” in each case. For the same compound, the result in experiment [3], in experiment [6], in [11], in experiment [13], in [14] and in experiment [17] was inactive. Further, the Potency entry in experiment [7] is “inactive and 49 µM (active)”; in [10] it was “inactive and 49 µM (active)”.
As to `CCCCOC(=O)c1ccccc1C(=O)OCCCC`, the max response in [1] was -5.69% (inactive) and -1.79% (inactive). Moreover, the Potency result in experiment [19], in [4], in experiment [5], in [7], in experiment [8] and in experiment [9] was “inactive” in each case. Moreover, the Potency entry in [10], in [12], in [20], in experiment [15] and in [16] was “inactive” in each case. Besides, the compound was classed as inactive in [3], in [6], in [11], in experiment [13], in [14] and in [17].
`CN(C)[C@@H]1C(=O)C(C(N)=O)=C(O)[C@@]2(O)C(=O)C3=C(O)c4c(O)cccc4[C@@](C)(O)[C@H]3C[C@@H]12`: the max response in experiment [1] was 8.71% (inactive) and 13.3% (inactive) and -4.27% (inactive). Further, the Potency result in experiment [19], in experiment [4], in experiment [5], in experiment [7], in experiment [9] and in experiment [10] was “inactive” each time. For the same compound, the Potency entry in experiment [12], in experiment [20], in experiment [15] and in [16] was “inactive” in each case. Also, the outcome in experiment [3], in experiment [6], in experiment [11], in experiment [13] and in [14] was inactive.
For `CCC(C)(CC)c1cc(NC(=O)c2c(OC)cccc2OC)on1`, the Potency result in experiment [19], in experiment [2], in experiment [4], in [5], in experiment [7] and in experiment [8] was “inactive” in each case. Moreover, the Potency entry in [9], in experiment [10], in experiment [12], in experiment [20], in [15] and in experiment [16] was “inactive” in each case. In addition, the call in experiment [3], in experiment [6], in experiment [11], in experiment [13] and in experiment [14] was inactive.
Take `CCC[CH2][Sn]([Cl])([Cl])[Cl]`: the Potency result in experiment [19], in experiment [2], in experiment [4], in experiment [5], in [7] and in [9] was “inactive” throughout. For the same compound, the Potency result in experiment [10], in experiment [12], in experiment [20], in [15] and in [16] was “inactive” in each case. For the same compound, the call in experiment [3], in experiment [6], in [11], in experiment [13] and in experiment [14] was inactive.
For `COC(=O)NC(=S)Nc1ccccc1NC(=S)NC(=O)OC`, the Potency result in [19], in experiment [2], in experiment [4], in experiment [5], in experiment [7] and in [9] was “inactive” throughout. The Potency result in [10], in experiment [12], in [20], in [15] and in experiment [16] was “inactive” each time. In addition, the compound was classed as inactive in experiment [3], in experiment [6], in experiment [11], in [13] and in experiment [14].
As for `Cc1cccc([N+](=O)[O-])c1`, in experiment [1], the max response was 1.89% (inactive) and 2.13% (inactive). Besides, the Potency entry in experiment [19], in [4], in [5], in [7], in experiment [9] and in experiment [10] was “inactive” in each case. Moreover, the Potency result in experiment [12], in [20], in experiment [15] and in experiment [16] was “inactive” throughout. In addition, the call in experiment [3], in experiment [6], in experiment [11], in [13], in experiment [14] and in experiment [17] was inactive.
In the case of `O=c1ccc(=O)[nH][nH]1`, in [1], the max response was -2.89% (inactive) and -0.4% (inactive). Further, the Potency entry in experiment [19], in experiment [4], in experiment [7], in [8], in [10] and in [12] was “inactive” each time. In addition, the Potency result in experiment [20], in experiment [15], in [16] and in [18] was “inactive” each time. In addition, the compound was classed as inactive in experiment [3], in [6], in experiment [11], in experiment [13], in experiment [14] and in [17]. In addition, the Potency entry was “inactive and 130 nM (active)” in [5]; “inactive and 130 nM (active)” in experiment [9].
In the case of `O=NN1CCCC1`, the max response in [1] is -15.8% (inactive) and -5.95% (inactive). In addition, the Potency entry in experiment [19], in experiment [7], in [12], in experiment [20] and in [16] was “inactive” in each case. For the same compound, the compound was classed as inactive in experiment [3], in experiment [6], in [11], in [13] and in experiment [14]. For the same compound, the Potency in experiment [5] is 57.5 µM (active) and inactive; in experiment [10], “inactive and 21.9 µM (active)”; in experiment [15], “inactive and 38.9 µM (active)”.
As to `CC(C)=C[C@@H]1[C@@H](C(=O)OCc2coc(Cc3ccccc3)c2)C1(C)C`, in experiment [1], the max response is -1.11% (inactive) and 8.33% (inactive). Further, the Potency result in experiment [19], in experiment [4], in experiment [5], in experiment [7], in experiment [9] and in [10] was “inactive” throughout. For the same compound, the Potency result in [12], in [20], in [15] and in [16] was “inactive” in each case. For the same compound, the result in experiment [3], in experiment [6], in experiment [11], in [13], in [14] and in experiment [17] was inactive.
Regarding `O=S(=O)(c1ccc(Cl)cc1)c1cc(Cl)c(Cl)cc1Cl`, the Potency result in experiment [19], in experiment [2], in experiment [4], in experiment [5], in experiment [7] and in experiment [8] was “inactive” each time. For the same compound, the Potency entry in [9], in experiment [10], in experiment [12], in [20], in experiment [15] and in experiment [16] was “inactive” each time. Further, the compound was called inactive in experiment [3], in [6], in experiment [11], in [13], in experiment [14] and in experiment [17].
As for `CC(C)(C)OOC(=O)c1ccccc1`, the max response in experiment [1] is -10.9% (inactive) and 1.81% (inactive). In addition, the Potency result in experiment [19], in [4], in experiment [5], in [7], in [8] and in experiment [9] was “inactive” throughout. In addition, the Potency entry in [10], in [12], in experiment [20], in experiment [15] and in experiment [16] was “inactive” in each case. The call in [3], in experiment [6], in [11], in experiment [14] and in [17] was inactive.
In the case of `O=c1[nH]c2ccccc2c(=O)o1`, the max response in experiment [1] was -0.172% (inactive). The Potency result in experiment [19], in experiment [4], in experiment [5], in experiment [7], in [9] and in experiment [10] was “inactive” each time. Also, the Potency entry in experiment [12], in experiment [20], in [15] and in experiment [16] was “inactive” each time. The compound was classed as inactive in experiment [3], in experiment [6], in experiment [11], in experiment [13] and in [14].
Regarding `Cc1ccc([N+](=O)[O-])cc1C`, in experiment [1], the max response was -0.25% (inactive) and 2.38% (inactive). For the same compound, the Potency entry in experiment [19], in experiment [4], in experiment [5], in [7], in experiment [9] and in experiment [10] was “inactive” in each case. The Potency result in experiment [12], in [20], in experiment [15] and in experiment [16] was “inactive” in each case. In addition, the outcome in [3], in experiment [6], in experiment [11], in [13] and in experiment [14] was inactive.
